Only some compounds are listed: those with a hit (about 10% of all), similar ones and a draw of the others.
IMPase cell inh = qHTS Assay for Identifying the Cell-Membrane Permeable IMPase Inhibitors; inhibition (IP1 accumulation), % at 46.1 µM; AID 901, 2007; 120,000 tested, under 10 active; Inositol monophosphatase 1 (Rattus norvegicus), P97697; CHO-M1 cells, IP1 accumulation, HTRF TR-FRET ratio; active = well fitted curve in the direction sought with a large enough effect in the signal ratio, not every such curve was filed as active; inconclusive = small, poorly fitted or top-dose-only effect, or a change in a side signal; inactive = no such curve, though single readings can be large or run the other way; the % refers to the signal ratio;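 also: cells stimulated with carbachol in lithium chloride buffer; higher means more IMPase inhibition seen as more IP1 and lower FRET ratio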
Target sequence (P97697 whole entry, looked up): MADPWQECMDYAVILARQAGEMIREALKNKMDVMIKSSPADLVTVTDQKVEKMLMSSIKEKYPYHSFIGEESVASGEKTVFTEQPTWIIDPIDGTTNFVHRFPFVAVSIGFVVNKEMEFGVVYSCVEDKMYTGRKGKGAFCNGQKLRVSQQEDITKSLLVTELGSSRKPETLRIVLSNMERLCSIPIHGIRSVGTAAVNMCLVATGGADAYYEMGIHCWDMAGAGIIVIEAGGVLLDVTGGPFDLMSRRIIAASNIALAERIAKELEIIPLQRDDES
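In this qHTS, compounds (final up to 46 uM) act on CHO-M1 cells that are then activated through the M1 receptor with carbachol, in pH 7.4 buffer containing 50 mM LiCl, for 30 min. IP1 accumulation is quantified by the IP-One immunoassay.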
Lamin A splicing = qHTS Assay for Modulators of Lamin A Splicing. AID 1487, 2009. HeLa LMNA splicing GFP/RFP minigene ratio, 48 h. 0.01% of 200,000 active. Potency, µM (top dose mostly 46.1 µM), usual class: inhibitors; active = well fitted inhibition curve with a large enough effect in the signal ratio, with a control signal flat, not every such curve was filed as active; inconclusive = small, poorly fitted or top-dose-only effect, or effect the other way, or a change in a side signal; the % refers to the signal ratio
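S3 HeLa cells stably expressing lamin A-EGFP splicing minigene plus DsRed2, 600 cells/well, 48 h compound exposure at 37C. Laser-scanning cytometry; analysed as GFP (500-530 nm)/RFP (575-640 nm) total intensity ratio; 0.5% DMSO vehicle.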
HPGD inh = qHTS Assay for Inhibitors of HPGD (15-Hydroxyprostaglandin Dehydrogenase); 15-hydroxyprostaglandin dehydrogenase [NAD(+)] (Homo sapiens), P15428; purified HPGD, NADH fluorescence kinetic, PGE2 substrate; Potency, µM, actives largely listed as inhibitors; 4.3% of 150,000 active
Target sequence (P15428 whole entry, looked up): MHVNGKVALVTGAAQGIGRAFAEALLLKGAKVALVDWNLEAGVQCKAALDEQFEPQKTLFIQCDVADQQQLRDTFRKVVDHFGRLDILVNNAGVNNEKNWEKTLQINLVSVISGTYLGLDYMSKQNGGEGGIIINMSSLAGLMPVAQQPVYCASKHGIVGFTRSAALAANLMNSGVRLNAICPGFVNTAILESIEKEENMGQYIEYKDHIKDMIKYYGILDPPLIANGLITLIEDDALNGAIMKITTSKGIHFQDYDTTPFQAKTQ
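20 nM HPGD preincubated 15 min at room temperature with compound in 50 mM Tris-HCl pH 8, 0.01% Tween 20. Started with 1 mM NAD+ and 30 uM prostaglandin E2; NADH fluorescence (360/450 nm) read 5 times over 30-s intervals, last minus first.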
Luc counter = Counterscreen for Luciferase (Kinase-Glo TM) Inhibition. Luciferin 4-monooxygenase (Photuris pensylvanica), Q27757. 0.28% of 200,000 active. AID 1379, 2008. Potency, µM (series often up to 38.3 µM), actives largely listed as inhibitors. Kinase-Glo luciferase, ATP luminescence, 8 min; active = well fitted inhibition curve with a large enough effect; inconclusive = small, poorly fitted or top-dose-only effect; also: nearly all actives have a fitted effect of over 60% in size
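Light output from Kinase-Glo luciferase with luciferin and 10 uM ATP in 50 mM imidazole pH 7.2, KCl, MgCl2, Tween 20, BSA; compound pin-delivered, 8-min ambient incubation, then luminescence read.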
PNC inhibitor = High Content Assay for Compounds that inhibit the Assembly of the Perinucleolar Compartment; PC3M PTB-GFP, PNC prevalence imaging, 16 h; hits give low values; activity change (PNC), negative = inhibition, % at 10 µM; 3.1% of 140,000 active; AID 2417, 2010;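 active = readout at or below -70, meaning at least 70% loss of cells showing the perinucleolar compartment, a nuclear body marking cancer cells; inconclusive = readout between -30 and a set limit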
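Read-out is percentage of cells bearing a perinucleolar compartment, from automated 20x imaging of fixed, Hoechst-stained PC3M PTB-GFP cells. Cells were seeded 4 h, then exposed 16 h to compound (23 nl of library stock) in duplicate plates.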
ALDH1A1 block = qHTS Assay for Inhibitors of Aldehyde Dehydrogenase 1 (ALDH1A1) | 7.3% of 220,000 active | AID 1030, 2008 | Aldehyde dehydrogenase 1A1 (Homo sapiens), P00352 | Potency, µM (top dose mostly 75.3 µM), most hits filed as inhibitors | Purified ALDH1A1, NADH fluorescence, propionaldehyde substrate
Each line names hits and unclear results; the compound was inactive in the other large screens; ! = repeats disagree. Unless noted, calls follow the shape of the dose curve; as a rule, active = well fitted inhibition curve with a large enough effect (not every such curve was filed as active); inconclusive = small, poorly fitted or top-dose-only effect, or another doubt; inactive = no such curve, though single readings can be large or run the other way.

O=c1c2nnn(Cc3ccccc3)c2ncn1C/C=C/c1ccccc1	HPGD inh 14µM
CCOC(=O)c1c(C)oc2nc(C)nc(N3CCN(c4ccc(C(C)=O)cc4)CC3)c12	none (no result: IMPase cell inh, HPGD inh, Luc counter, PNC inhibitor, ALDH1A1 block)
Cc1ccc(CNC(=O)CCCn2c(=O)c3ccccc3n(CC(=O)Nc3ccc(C)cc3)c2=O)cc1	none (no result: Lamin A splicing, HPGD inh, Luc counter, PNC inhibitor, ALDH1A1 block)
O=C1CC(Sc2nnnn2-c2ccccc2)C(=O)N1c1cccc(Cl)c1 (centres undefined)	HPGD inh 32µM, ALDH1A1 block 0.79µM
NC(=O)c1ccccc1N/C=C/C(=O)c1ccc(F)cc1	Luc counter 7.94µM, PNC inhibitor inconclusive, ALDH1A1 block inconclusive
Cc1c(C(=O)O)oc2ccc(S(=O)(=O)NCc3ccc(F)cc3)cc12	none
CCOC(=O)C1=C(C)NC(=O)C(C(N)=O)C1c1ccccc1 (centres undefined)	none
COc1cc(C(Nc2ccc(S(=O)(=O)N3CCC(C)CC3)cc2)C(=O)NCC2CCCO2)cc(OC)c1OC (centres undefined)	ALDH1A1 block 3.55µM (no result: IMPase cell inh)
COCCNC(=O)COc1ccc(Br)cc1Cl	HPGD inh inconclusive
Cc1ccc(NC(=O)C2CCCN(S(=O)(=O)c3cccs3)C2)cc1 (centres undefined)	none
O=C(Cn1c(=O)c2cccn2c2ccc(F)cc21)N1CCN(c2ccccc2)CC1	none (no result: IMPase cell inh, HPGD inh, Luc counter, PNC inhibitor, ALDH1A1 block)
CCNc1ncc2nc(CCc3ccccc3)c(=O)n(C)c2n1	HPGD inh inconclusive, ALDH1A1 block inconclusive (no result: IMPase cell inh, Lamin A splicing, PNC inhibitor)
O=[N+]([O-])c1cc(/C=N\Nc2nccs2)ccc1O	HPGD inh 8.91µM, ALDH1A1 block inconclusive
CN(C)Cc1nc2ccccc2c(=O)n1Cc1nc(-c2cc3ccccc3o2)cs1	Lamin A splicing inconclusive
Cc1noc(C)c1-c1ccc2ncnc(NCc3cccnc3)c2c1	Lamin A splicing 4µM (no result: IMPase cell inh, HPGD inh, Luc counter, PNC inhibitor)
CCN(CC)Cc1c(O)ccc2c(-c3ccccc3)cc(=O)oc12	Lamin A splicing inconclusive, HPGD inh inconclusive, PNC inhibitor -118, ALDH1A1 block inconclusive
COc1cccc(C(=O)NC(=S)Nn2cnnc2)c1OC	ALDH1A1 block 7.9µM (no result: IMPase cell inh, HPGD inh, PNC inhibitor)
Nc1nc(-c2ccccc2)cc(N2CCCCC2)n1	Lamin A splicing inconclusive, PNC inhibitor -106
CCC(CC)NC(=O)CO/N=C/c1ccccc1OC(F)F	Lamin A splicing inconclusive, HPGD inh 20µM (no result: IMPase cell inh)
COc1cc(OC)cc(-n2nnnc2SCC(=O)N2CCCc3ccccc32)c1	PNC inhibitor inconclusive, ALDH1A1 block 2.82µM
Cc1cc(Cc2cc(Cc3cc(C)cc(C(C)(C)C)c3O)c(C)cc2C)c(O)c(C(C)(C)C)c1	none (no result: IMPase cell inh, Lamin A splicing, PNC inhibitor)
O=Cc1cnc(N2CCN(c3ccccc3)CC2)s1	ALDH1A1 block 4µM (no result: IMPase cell inh, Lamin A splicing, HPGD inh, PNC inhibitor)
COC(=O)c1c(-c2cccs2)csc1NC(=O)c1ccc(Cl)cc1	none (no result: IMPase cell inh, HPGD inh, Luc counter, PNC inhibitor, ALDH1A1 block)
Cc1noc(C)c1-c1ccc2ncnc(NC3CC3)c2c1	Lamin A splicing inconclusive, HPGD inh 14µM (no result: IMPase cell inh, PNC inhibitor)
CCS(=O)(=O)N1CCC(C(=O)NCCC(C)C)CC1	none (no result: IMPase cell inh, HPGD inh, Luc counter, PNC inhibitor, ALDH1A1 block)
O=C(Cn1c(=O)n(CCCS(=O)(=O)C2CCCCC2)c(=O)c2ccccc21)Nc1ccc(F)c(Cl)c1	none (no result: Lamin A splicing, HPGD inh, Luc counter, PNC inhibitor, ALDH1A1 block)
COCCn1nnnc1C(c1cc2cc(C)ccc2[nH]c1=O)N1CCc2ccccc21 (centres undefined)	ALDH1A1 block 3.16µM
CCCCNc1nc(C)nc2c1nc(C)n2CCC	none (no result: IMPase cell inh, Lamin A splicing, PNC inhibitor)
O=C(NCc1ccco1)c1cc2ccc(O)cc2oc1=O	IMPase cell inh inconclusive, HPGD inh inconclusive, Luc counter 5µM, ALDH1A1 block inconclusive
C=CCc1c(OC(C)=O)c2ccccc2n(C)c1=O	PNC inhibitor -106 (no result: IMPase cell inh)
Cc1ccc(S(=O)(=O)N/N=C/c2cn(C)nc2C)cc1	ALDH1A1 block inconclusive
COC(=O)c1ccc(CSc2nnc(Nc3ccccc3OC)s2)o1	Lamin A splicing inconclusive, ALDH1A1 block 25.1µM
C=C(C)OC(C)=O	none (no result: IMPase cell inh, Lamin A splicing, Luc counter, PNC inhibitor)
